Sampled rows, rich in hits. Any-hit rate of the full collection: about 9.1%.
M1 ag: agonists of M1 muscarinic receptor | CHO-M1 cells, Fluo-4 calcium fluorescence, agonist mode; hits give high values | B-score at 10 µM | hit rate 3% among 64,000;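 active means fluorescence rise, raw or as B-score row- and column-corrected plate score, outside the 99.7% band of its plate's samples, either direction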
mHtt clearance: compounds clearing mutant huntingtin protein | HeLa Exon1htt(103Q)mCFP, aggregate imaging; zero = plate's median compound well | inhibition, % at 1.5 µM | hit rate 0.42% among 47,000 | AID 853;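 active means inhibition of aggregate fluorescence above about 70%, also judged a hit by eye on the cell image, limit read from the data, passing the limit was not always enough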;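 further: cells exposed to compound for three days before fixation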
D1 allo mod: allosterically modulates the human D1 dopamine receptor; HEK293 D1, CRE-luciferase, dopamine EC30 potentiation; actives deviate in either direction; B-score at 10 µM; hit rate 5.9% among 58,000; P21728;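 active means luminescence count or its row- and column-corrected plate score outside the 99.7% band of the plate's sample wells, on either side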
M1 antagonist: antagonists of rat M1 muscarinic receptor; B-score at 10 µM; hit rate 3.4% among 64,000; CHO-M1 cells, Fluo-4 calcium, ACh EC80 antagonist mode; hits give low values; AID 628; P08482;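 active means calcium fluorescence response, raw or row-and-column corrected B-score, differing from the plate sample mean either way at a set confidence level, mostly lower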
Target sequence (P08482 whole entry, looked up): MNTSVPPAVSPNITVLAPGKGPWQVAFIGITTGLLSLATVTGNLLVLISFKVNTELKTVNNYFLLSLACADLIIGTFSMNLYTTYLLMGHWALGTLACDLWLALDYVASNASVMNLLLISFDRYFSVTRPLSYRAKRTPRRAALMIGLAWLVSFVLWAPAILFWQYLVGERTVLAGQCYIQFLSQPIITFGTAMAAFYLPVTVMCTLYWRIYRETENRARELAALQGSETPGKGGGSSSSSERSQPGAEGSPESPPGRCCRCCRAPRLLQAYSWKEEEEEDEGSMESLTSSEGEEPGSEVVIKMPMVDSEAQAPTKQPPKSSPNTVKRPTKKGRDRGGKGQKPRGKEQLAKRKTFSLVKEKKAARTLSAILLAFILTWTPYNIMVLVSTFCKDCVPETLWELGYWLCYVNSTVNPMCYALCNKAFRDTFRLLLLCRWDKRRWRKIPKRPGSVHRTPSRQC
D1 PAM confirm: confirmation of human D1 dopamine receptor allosteric modulators; shares compounds with D1 allo mod; HEK293 D1 CRE-luciferase, dopamine EC30 potentiation; hits give high values; luminescence at 10 µM; hit rate 88% among 2,200;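 active means luminescence in either of two replicates above the same-plate mean plus 3 SD of the low-dose dopamine control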
D1 ag no DA: secondary test of D1 modulators: activity without dopamine. shares compounds with D1 allo mod. HEK293 D1 CRE-luciferase, luminescence, no dopamine; hits give high values. luminescence at 10 µM. hit rate 0.8% among 1,900. AID 646; in the data active means luminescence above about 3900
Isoprot counter: isoproterenol response counter-screen activity for D1 modulators; shares compounds with D1 allo mod; HEK293 D1 CRE-luciferase, isoproterenol EC30 counter-screen; hits give high values; luminescence at 10 µM; hit rate 63% among 2,200; AID 647;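 active means luminescence in either replicate above plate mean of wells with a partly effective reference agonist dose plus 3 SD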;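 further: isoproterenol raises cAMP through native beta-adrenoceptor Gs so signal bypasses D1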
Active calls of the source: *; / = no result given.

SMILES	M1 ag	mHtt clearance	D1 allo mod	M1 antagonist	D1 PAM confirm	D1 ag no DA	Isoprot counter
C=CCNc1nc(N)c(C(=O)c2ccc3c(c2)OCO3)s1	-0.2	38	18*	-0.69	14852*	1788	4416*
O=C(CC1(O)C(=O)N(Cc2ccc3c(c2)OCO3)c2ccccc21)c1ccccc1 (configuration not stated)	-0.12	/	1.2	-0.61	/	/	/
Cn1c(Cl)cnc1C(O)c1ccccc1 (configuration not stated)	-0.37	-20	/	0.48	/	/	/
N#Cc1c2n(c3c(=O)n(Cc4ccccc4Cl)cnc13)CCCCC2	-0.093	15	8.6*	-0.25	11076*	1496	4408*
COc1ccc(CCn2c(C)cc3c(c2=O)C(c2ccc4c(c2)OCO4)C(C#N)=C(N)O3)cc1OC (configuration not stated)	-0.063	/	11*	-0.21	14224*	1632	3352*
Cc1ccc(-c2[nH]nc3c2C(c2ccoc2)C(C#N)=C(N)O3)cc1C (configuration not stated)	-0.27	49	11*	0.75	18284*	1340	4760*
